Measured values as given in PubChem BioAssay (EPA / NIEHS).
Results filed as inconclusive are left out. Activity calls are given as the source filed them. Rule for the calls: active = hit-call score of the fitted dose curve at least 0.9, where 1 is the maximum; inconclusive = response in the unintended direction; inactive = score below 0.9.

Each molecule was assayed on ABC Transporter (ABCB1), ABCB1 (gene 5243) (assay: CLD_ABCB1_48hr: CellzDirect (CLD) Gene Expression Assay for ABC Transporter (ABCB1) at 48 hours (AID 2283695);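 for AC50: potency for induction meaning increase of mRNA over DMSO vehicle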).
Description: CLD_48hr is a cell-based, multiplexed-readout assay that uses hepatocyte, a human liver primary cell, with measurements taken at 48 hours after chemical dosing in a 96-well plate.CLD_ABCB1_48hr is one of 16 assay component(s) measured or calculated from the CLD_48hr assay. It is designed to make measurements of mRNA induction, a form of inducible reporter, as detected with chemiluminescence signals by Quantitative Nuclease Protection Assay (qNPA) technology.Data from the assay component CLD_ABCB1_48hr was analyzed at the endpoint, CLD_ABCB1_48hr, in the positive analysis fitting direction relative to DMSO as the negative control and baseline of activity. Using a type of inducible reporter, gain-of-signal activity can be used to understand changes in the reporter gene as they relate to the gene ABCB1. Furthermore, this assay endpoint can be referred to as a primary readout. To generalize the intended target to other relatable targets, this assay endpoint is annotated to the transporter intended target family, where subfamily is ABC transporter.
Human hepatocyte cultures were treated daily for two consecutive days with fresh dosing solutions containing appropriate concentrations of the 320 ToxCast chemicals (chemical identities were blinded to CellzDirect and other ToxCast collaborators), vehicle control (0.2% DMSO), and positive control inducers as summarized in Table 1. Due to the large number of treatment groups and chemicals examined, the ToxCast chemicals were divided into two groups (spanning two independent cultures of hepatocytes from separate donor preparations (Hu778: ToxCast plates 1 and 2; Hu776: ToxCast plates 3 and 4). Each preparation of human hepatocyte cultures was treated with respective vehicle control, medium only control, set of six positive controls/reference chemicals for the five hepatic receptor pathways, and a subset of eight of the ToxCast chemicals (indoxacarb, pyrithiobac-sodium, norflurazon, cyhalofop-butyl, methomyl, thiram, acetochlor, and propiconazole). These replicate data, coupled with internal replicates designed within the blinded ToxCast chemical library, provided additional data to evaluate interindividual differences between hepatocyte preparations and their potential impact on chemical profiles.Cell morphology and integrity were evaluated using phase-contrast microscopy as an indicator of hepatocyte cell health (Tyson & Green, 1987). Cultures for each treatment group (i.e., media, vehicle [0.2% DMSO], positive control inducers [multiple concentrations], and the ToxCast chemicals [multiple concentrations]) were observed and cell morphology was assessed relative to vehicle control cultures at each harvest time point (0, 6, 24, or 48 h). […] Images were evaluated at the conclusion of the study to assess changes in cell integrity and account for the effects of chemical exposure on uncharacteristic changes in concentration-dependent gene expression profiles. The results from these determinations of apparent cytotoxicity were annotated (yes/no) alongside the corresponding qNPA data for reference.At the conclusion of each treatment period, hepatocyte cultures (96-well) were washed with 1 volume of HBSS, lysed by addition of 25 ul ArrayPlate lysis buffer (HTG, Tucson, AZ), and 70 ul/well of Denaturation Oil, denatured by incubation at 95C for 10 min, and frozen at approximately -70C until analysis by nuclease protection assay (qNPA) (Roberts et al., 2007). For qNPA analysis, cell lysates were thawed at 50C for approximately 30 min, qNPA probes were added, and samples were incubated at 95C for 10 min to begin the detection process by denaturing the target RNA, dissociating the duplexes and secondary structure hybridization. At the conclusion of the hybridization period, S1 nuclease reagent was added to each sample to digest all nonprotected nucleotides at 50C for 60-90 min. […]

Structure (SMILES)	outcome	AC50
Nc1c(Cl)cc([N+](=O)[O-])cc1Cl	inactive	–
COc1cc(OC)nc(Sc2cccc(Cl)c2C(=O)O)n1	inactive	–
C[Si](Cn1cncn1)(c1ccc(F)cc1)c1ccc(F)cc1	–	4.36 µM (active)
CC[C@H](C)[C@H]1O[C@]2(C=C[C@@H]1C)C[C@@H]1C[C@@H](C/C=C(\C)[C@@H](O[C@H]3C[C@H](OC)[C@@H](O[C@H]4C[C@H](OC)[C@@H](NC)[C@H](C)O4)[C@H](C)O3)[C@@H](C)/C=C/C=C3\CO[C@@H]4[C@H](O)C(C)=C[C@@H](C(=O)O1)[C@]34O)O2	inactive	–
CNC(=O)ON=C(SC)C(=O)N(C)C	inactive	–
COP(=O)(OC)SCn1c(=O)oc2cc(Cl)cnc21	inactive	–
Nc1nc(N)nc(NC2CC2)n1	inactive	–
CCOP(=S)(OCC)OC(Cl)C(Cl)(Cl)Cl (stereo not given)	inactive	–
CC(C)N(C(=O)SCC(Cl)=C(Cl)Cl)C(C)C	inactive	–
CCOP(=O)(NC(C)C)Oc1ccc(SC)c(C)c1 (stereo not given)	inactive	–
COP(=O)(OC)OC(Br)C(Cl)(Cl)Br (stereo not given)	inactive	–
CCOP(=S)(Oc1cnc(C(C)(C)C)nc1)OC(C)C (stereo not given)	–	4.38 µM (active)
CC1(C(=O)Nc2ccc(O)c(Cl)c2Cl)CCCCC1	inactive	–
CNC(=O)ON=C(C)SC	inactive	–
CC(Oc1cccc(Cl)c1)C(=O)O (stereo not given)	inactive	–
CCc1cccc(CC)c1N(COC)C(=O)CCl	inactive	–
CC(COc1ccc(Oc2ccccc2)cc1)Oc1ccccn1 (stereo not given)	inactive	–
CNC(=O)Oc1cccc2c1OC(C)(C)O2	inactive	–
CCc1cccc(C)c1N(C(=O)CCl)C(C)COC (stereo not given)	inactive	–
COc1cccc(C(=O)NN(C(=O)c2cc(C)cc(C)c2)C(C)(C)C)c1C	inactive	–

Structure (SMILES)	outcome	AC50
CN(C)C(=O)Nc1cccc(C(F)(F)F)c1	inactive	–
CCNc1nc(Cl)nc(NC(C)(C)C#N)n1	inactive	–
CCCOc1nn(C(=O)NS(=O)(=O)c2ccccc2C(=O)OC)c(=O)n1C	inactive	–
CCC(=NOC/C=C/Cl)C1=C(O)CC(C2CCOCC2)CC1=O (stereo not given)	inactive	–
FC(F)C(F)(F)OCC(Cn1cncn1)c1ccc(Cl)cc1Cl (stereo not given)	inactive	–
CCCOCC(=Nc1ccc(Cl)cc1C(F)(F)F)n1ccnc1	inactive	–
CCOP(=S)(OCC)SCCSCC	inactive	–
C[N+]1(C)CCCCC1	inactive	–
COP(=O)(OC)C(O)C(Cl)(Cl)Cl (stereo not given)	inactive	–
CCc1cnc(C2=NC(C)(C(C)C)C(=O)N2)c(C(=O)O)c1 (stereo not given)	inactive	–
CC1=NNC(=O)N(/N=C/c2cccnc2)C1	inactive	–
CC(=NC#N)N(C)Cc1ccc(Cl)nc1	inactive	–
CNc1cnn(-c2cccc(C(F)(F)F)c2)c(=O)c1Cl	inactive	–
CON=C(C(=O)OC)c1ccccc1CON=C(C)c1cccc(C(F)(F)F)c1	inactive	–
CSC1=N[C@@](C)(c2ccccc2)C(=O)N1Nc1ccccc1	inactive	–
S=C1NCCN1	inactive	–
N#CSCSC#N	inactive	–
CSc1nc(NC(C)C)nc(NC(C)C)n1	inactive	–
CN(C)NC(=O)CCC(=O)O	inactive	–
COP(=O)(NC(C)=O)SC (stereo not given)	inactive	–
